According to PubChem BioAssay (Tox21):
Inconclusive results are not listed. Where a structure was tested more than once in an assay, its records may differ in their call. Calls of active or inactive are those of the source. Unless noted, the call rests on the fitted dose curve; in most records, active means well fitted cell-killing curve with a large enough effect in the repeat runs; inconclusive means weak or mixed curves, or effect the other way; inactive means no such curve, though single readings can be large or run the other way.

Molecular target: Peroxisome proliferator-activated receptor delta (Homo sapiens) (UniProt Q03181)
Sequence (Q03181 whole entry, looked up): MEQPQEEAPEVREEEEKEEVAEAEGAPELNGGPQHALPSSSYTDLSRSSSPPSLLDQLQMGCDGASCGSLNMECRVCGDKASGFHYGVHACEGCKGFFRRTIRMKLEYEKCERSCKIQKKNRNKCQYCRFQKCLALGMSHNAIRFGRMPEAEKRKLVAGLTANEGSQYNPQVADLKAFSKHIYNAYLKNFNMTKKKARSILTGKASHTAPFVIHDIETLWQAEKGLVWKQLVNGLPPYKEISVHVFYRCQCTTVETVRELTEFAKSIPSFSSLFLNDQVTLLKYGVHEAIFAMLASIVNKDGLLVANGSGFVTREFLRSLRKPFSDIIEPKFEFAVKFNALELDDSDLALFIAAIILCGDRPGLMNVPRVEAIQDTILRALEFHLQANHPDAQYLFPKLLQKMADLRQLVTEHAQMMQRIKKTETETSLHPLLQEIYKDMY
Assay: qHTS assay to identify small molecule antagonists of the peroxisome proliferator-activated receptor delta (PPARd) signaling pathway (AID 743215; active means well fitted inhibition curve with a large enough effect in the signal ratio in the repeat runs, not every such curve was filed as active; the % refers to the signal ratio;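 further: cells stimulated with agonist L165041 at 300 nM final during compound exposure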)
Settings: HEK293H PPARd-UAS-bla, beta-lactamase FRET ratio, antagonist, 17 h; series mostly up to 62 µM; ratio activity, negative = inhibition: at the top concentration
Summary of the method: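 Antagonist-mode beta-lactamase reporter screen: HEK293H cells with UAS-bla under PPARd control, stimulated by 300 nM L165041 (final) alongside test compound for 17 h at 37 C, then FRET fluorescence after 2 h substrate incubation.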
On the % scale 0 is the no-effect control and ±100 the full control effect.

Structure (SMILES)	ratio activity, negative = inhibition
COc1ccc(C=O)cc1O	-10.9% [at 80.4 µM] (inactive)
Cc1ccc2c(c1)C1CN(C)CCC1N2 (stereo not given)	-11% [at 28.9 µM] (inactive)
CC(C)[C@]12CC(=O)[C@H](C)[C@H]1C2	0.378% (inactive)
O=c1[nH]oc2c1CCNC2	2.93% (inactive)

Molecular target: Bile acid receptor (Homo sapiens) (UniProt Q96RI1)
Sequence (Q96RI1 whole entry, looked up): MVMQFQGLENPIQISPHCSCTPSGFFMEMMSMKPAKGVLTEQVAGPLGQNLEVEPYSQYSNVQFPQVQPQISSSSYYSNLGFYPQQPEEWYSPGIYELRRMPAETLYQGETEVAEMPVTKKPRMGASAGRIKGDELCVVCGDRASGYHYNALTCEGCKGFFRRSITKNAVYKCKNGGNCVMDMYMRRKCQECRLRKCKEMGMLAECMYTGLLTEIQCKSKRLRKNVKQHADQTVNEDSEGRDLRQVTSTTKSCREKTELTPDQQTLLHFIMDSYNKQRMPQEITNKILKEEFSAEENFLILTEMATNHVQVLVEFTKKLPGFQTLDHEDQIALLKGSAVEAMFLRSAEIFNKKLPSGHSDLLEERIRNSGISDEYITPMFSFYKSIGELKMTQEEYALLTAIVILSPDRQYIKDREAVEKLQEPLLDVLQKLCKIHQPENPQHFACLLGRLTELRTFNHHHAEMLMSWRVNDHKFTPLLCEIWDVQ
Assay: qHTS assay to identify small molecule antagonists of the farnesoid-X-receptor (FXR) signaling pathway (AID 743217; active means well fitted inhibition curve with a large enough effect in the signal ratio in the repeat runs, not every such curve was filed as active; the % refers to the signal ratio)
Settings: HEK293T FXR-UAS-bla, beta-lactamase ratio, CDCA-stimulated, 16 h; series mostly up to 62.6 µM; activity change, negative = inhibition: at the top concentration
Summary of the method: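 Beta-lactamase reporter under UAS control in HEK 293T cells; compound exposure 16 h at 37 °C in the presence of chenodeoxycholic acid (50 uM final); signal from B/G FRET substrate after 2 h at room temperature.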

Structure (SMILES)	activity change, negative = inhibition
COC(=O)[C@@H](N)CCCN/C(N)=N/[N+](=O)[O-]	4.64% (inactive)
CCNc1nc(Cl)nc(NC(C)(C)C)n1	-5.29% (inactive)
CCOC(=O)CCl	0.792% (inactive)
Cc1ccc2cc(C)ccc2c1	-1.56% (inactive)
C[C@H](N)C(=O)c1ccccc1	1.08% [at 81.1 µM] (inactive)
C=CCN1CC[C@]23CCCC[C@H]2[C@H]1Cc1ccc(O)cc13	-1.33% (inactive)
CCN[C@H](C)Cc1cccc(C(F)(F)F)c1	-19.8% [at 81.1 µM] (inactive)
Cc1cc(OC(=O)N(C)C)nn1C(=O)N(C)C	-5.93% (inactive)
CN(C)CCN(C)C	3.36% (inactive)
CCCOC(=O)Cc1ccc(OCC(=O)N(CC)CC)c(OC)c1	0.278% (inactive)
Cn1c(N)nc2c3cccnc3ccc21	2.95% (inactive)
CCOC(=O)C(SP(=S)(OC)OC)c1ccccc1 (stereo not given)	-2.48% (inactive)

Test system: not listed separately
Assay: qHTS assay to identify small molecule agonists of the farnesoid-X-receptor (FXR) signaling pathway - cell viability counter screen (AID 743218); further: nearly all actives have a fitted effect of over 45% in size; further: potency means the concentration at half of the fitted maximal effect
Settings: FXR-bla HEK293T viability, CellTiter-Glo luminescence, 16 h; series mostly up to 62.6 µM; viability change, negative = cytotoxic: at the top concentration
Summary of the method: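 In GeneBLAzer FXR-UAS-bla HEK 293T cells, compounds act for 16 h at 37 C. Cell viability is then scored in the reporter wells by CellTiter-Glo, 30 min at RT, luminescence.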

Structure (SMILES)	viability change, negative = cytotoxic	Potency
CCNc1nc(Cl)nc(NC(C)(C)C)n1	1.48% (inactive)	–
CCOC(=O)N(C)N=O	4.45% (inactive)	–
c1cncc([C@@H]2CCCCN2)c1	6.39% (inactive)	–
CCOC(=O)CCl	6.69% (inactive)	–
NCCOS(=O)(=O)O	38.1% (inactive)	–
Cc1ccc2cc(C)ccc2c1	28.5% (inactive)	–
C[C@H](N)C(=O)c1ccccc1	-3.17% [at 81.1 µM] (inactive)	–
C=CCN1CC[C@]23CCCC[C@H]2[C@H]1Cc1ccc(O)cc13	12.9% (inactive)	–
COc1cccc(C=O)c1	4.22% (inactive)	–
C#CC(C)(C)O	23.5% [at 81.1 µM] (inactive)	–
CCN[C@H](C)Cc1cccc(C(F)(F)F)c1	-7.23% [at 81.1 µM] (inactive)	–
CCOc1cc(OP(=S)(OC)OC)nc(CC)n1	-2.9% (inactive)	–
Brc1c(Br)c(Br)c(Br)c(Br)c1Br	26.7% [at 5.95 µM] (inactive)	–
Cc1cc(OC(=O)N(C)C)nn1C(=O)N(C)C	-0.576% (inactive)	–
O=C(Cl)OCc1ccccc1	0.862% [at 81.1 µM] (inactive)	–
ClC1=C(Cl)C2(Cl)C(CBr)CC1(Cl)C2(Cl)Cl (stereo not given)	–	54.9 µM (active) and inactive
CN(C)CCN(C)C	13.1% (inactive)	–
O=C(CCl)NCO	-15.2% (inactive)	–
CCCOC(=O)Cc1ccc(OCC(=O)N(CC)CC)c(OC)c1	-10.3% (inactive)	–
CC[C@H](O)C(C[C@H](C)N(C)C)(c1ccccc1)c1ccccc1	-10.7% [at 81.1 µM] (inactive)	–
O=CCCl	-8.51% (inactive)	–
Cn1c(N)nc2c3cccnc3ccc21	-2.05% (inactive)	–
Cl/C=C/CCl	0.459% [at 81.1 µM] (inactive)	–
C=CCc1cc(OC)c2c(c1)OCO2	-4.96% [at 81.1 µM] (inactive)	–
COc1ccc(C=O)cc1O	-8.57% [at 81.1 µM] (inactive)	–
Cc1ccc2c(c1)C1CN(C)CCC1N2 (stereo not given)	-14.1% [at 29.1 µM] (inactive)	–
Oc1ccc2c3c1O[C@H]1[C@@H](O)C=C[C@H]4[C@@H](C2)NCC[C@@]341	-14.8% [at 81.1 µM] (inactive)	–
CC(C)[C@]12CC(=O)[C@H](C)[C@H]1C2	-20.4% (inactive)	–
O=c1[nH]oc2c1CCNC2	4.53% (inactive)	–
